The whole screen tested about 6,700 compounds, of which fewer than 10 were called active.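 Rule for the calls: active = mean percent activation across replicates above the confirmation screen cutoff of 4.91%; inactive = the rest.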 These entries were drawn from the full list.
target: G-protein coupled receptor 151 (Homo sapiens) (UniProt Q8TDV0); assay: GPR151 agonism via beta-arrestin recruitment – cell-based, PathHunter beta-arrestin, luminescence, confirmation (AID 1508609); conditions: GPR151 PathHunter beta-arrestin cells, 90 min, at 11.2 µM, active compounds read high, % of EA-reagent control over plate median
Sequence (Q8TDV0 whole entry, looked up): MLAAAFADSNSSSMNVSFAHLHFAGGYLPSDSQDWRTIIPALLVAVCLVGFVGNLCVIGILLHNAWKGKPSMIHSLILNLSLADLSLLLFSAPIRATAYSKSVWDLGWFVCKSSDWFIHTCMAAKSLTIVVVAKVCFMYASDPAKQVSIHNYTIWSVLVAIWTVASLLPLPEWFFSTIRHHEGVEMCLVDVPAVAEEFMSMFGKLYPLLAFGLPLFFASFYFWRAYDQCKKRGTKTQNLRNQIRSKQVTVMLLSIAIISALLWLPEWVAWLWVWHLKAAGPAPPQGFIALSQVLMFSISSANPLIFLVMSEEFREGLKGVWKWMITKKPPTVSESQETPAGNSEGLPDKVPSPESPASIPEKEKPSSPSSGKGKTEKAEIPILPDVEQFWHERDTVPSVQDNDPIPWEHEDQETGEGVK

Structure (SMILES)	activation
Cc1nnc(SCC(=O)NCc2ccccc2)s1	-1.41% (inactive)
CCN(CC)c1nc(Nc2cc(OC)c(OC)c(OC)c2)nc(N2CCOCC2)n1	-0.81% (inactive)
COc1ccc2c(c1)C=C(CN1CCN(CC3CCCCC3)C(CCO)C1)CO2 (centres undefined)	0.99% (inactive)
COc1ccc(OC)c(NC(=O)CN(c2cccc(C)c2C)S(C)(=O)=O)c1	-1.37% (inactive)
CCc1cc2c(=O)c(-c3ccc4c(c3)OCCCO4)coc2cc1OC(=O)N1CCOCC1	-0.64% (inactive)
COc1cc(Nc2cc(N3CCN(c4ccc(F)cc4)CC3)c3noc4c3c2C(=O)c2ccccc2-4)cc(OC)c1OC	-0.64% (inactive)
O=CN1CCN(CCC(=O)Nc2ccccc2)CC1	1.05% (inactive)
CC1(C(=O)Nc2cccc(C(F)(F)F)c2)CC2c3ccccc3C1c1ccccc12 (centres undefined)	0.28% (inactive)
C=CCN(c1ccc(C(=O)Nc2ccc(OCc3ccccc3)cc2)cc1)S(C)(=O)=O	-0.47% (inactive)
O=C(COc1ccc(S(=O)(=O)NCCc2ccccc2)cc1)NC1CC1	-1.2% (inactive)
COc1cc(NC(=O)C2CC(c3ccccc3O)=NO2)c(OC)cc1Cl (centres undefined)	0.24% (inactive)
CCCCCC(=O)N/N=C(/C)c1ccc(O)cc1O	0.98% (inactive)
CCOC(=O)c1sc(NC(=O)CSc2ncccn2)c(C#N)c1C	-0.62% (inactive)
O=C(Cn1nnc2ccccc21)N/N=C/c1c(O)ccc2ccccc12	0.12% (inactive)
CC(C)CCSc1nc2c(c(=O)n1Cc1ccco1)C1(CCCCC1)Cc1ccccc1-2	0.06% (inactive)
CN1CCN(c2ccc(-c3nc4ccc(C(=O)NCc5nc6ccccc6[nH]5)cc4s3)cc2)CC1	-0.31% (inactive)
COc1cccc(C(=O)Nc2sc3c(c2C(N)=O)CCCCCC3)c1	0.1% (inactive)
COc1ccc(N2C(=O)C3CCCN3C2c2cccc(OC)c2)cc1 (centres undefined)	-1.45% (inactive)
CCOc1ccc(/C=C2N=C(/C=C/c3cccc(Cl)c3Cl)OC\2=O)cc1	-0.04% (inactive)
CCN(CC)S(=O)(=O)c1ccc(N2CCCC2)c(NC(=O)c2ccc([N+](=O)[O-])o2)c1	0.12% (inactive)
COCCN1C(=O)CC(CC(=O)NCc2nc3ccccc3[nH]2)(c2ccccc2C)C1=O (centres undefined)	0.82% (inactive)
CCc1nn(CCCN2CCN(c3cccc(Cl)c3)CC2)c(=O)n1CCOc1ccccc1	0.13% (inactive)
CCOC(=O)c1sc2nc(SCC(=O)N(C)Cc3ccccc3)n(Cc3ccc4c(c3)OCO4)c(=O)c2c1C	-1.12% (inactive)
COc1ccccc1C(=O)N/C(=C\c1ccc2c(c1)OCO2)C(N)=O	-0.62% (inactive)
